Only some compounds are listed: those with a hit (about 1.1% of all), similar ones and a draw of the others.
NR2F2 inh – blocks human COUP-TFII nuclear receptor. P24468. HEK293T NGFI-A luciferase reporter, luminescence. inhibition, % at 8.6 µM. 370,000 tested, 0.7% active. AID 686940;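 active means inhibition above a per-plate cutoff, mean inhibition of test wells between control levels plus 3 SD, cut at about 38% in these data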;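 further: cells cotransfected with COUP-TFII expression vector driving the NGFI-A reporter; 0% = median of COUP-TF2 test wells and 100% = reporter-only cells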
NR5A2 inv ag – suppresses constitutive activity of human LRH-1; HEK293T StAR-luciferase reporter, LRH-1 transfected, 24 h; inhibition, % at 3.6 µM; 360,000 tested, 0.13% active; AID 602396;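 active means inhibition above the mean inhibition of all tested compounds plus 3 SD, cut at about 73% in these data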;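 further: 0% = DMSO wells and 100% = reporter-only cells lacking LRH-1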
GalR3 antag – blocks the human galanin receptor 3; inhibition, % at 3 µM; 360,000 tested, 0.44% active; O60755; HEK293 GalR3-CNG cAMP membrane potential fluorescence; galR3 body fused to GalR1 C-terminus;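 active means inhibition above the screen-wide average plus 3 SD, cut at about 13% in these data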;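 further: forskolin and galanin both at EC90 stimulate the cells; cAMP rise reported by CNG channel membrane potential dye signal; 0% = forskolin plus galanin with DMSO and 100% = forskolin alone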
SRC2 inh – inhibits human steroid receptor coactivator 2; Q15596; HEK293 GAL4-SRC2 luciferase reporter, luminescence; inhibition, % at 9 µM; 370,000 tested, 0.17% active; AID 651957;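 active means inhibition above the mean inhibition of all tested compounds plus 3 SD, set per campaign, cut at about 52% in these data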;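 further: 0% = DMSO treated cells and 100% = cells given Gossypol at 36 µM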
SRC3 inh – inhibits human SRC3 coactivator | Q9Y6Q9 | HEK293 GAL4-SRC3 luciferase reporter, luminescence | inhibition, % at 3.6 µM | 360,000 tested, 0.17% active;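 active means inhibition above a per-campaign cutoff, the mean of all compounds plus 3 SD, cut at about 60% in these data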;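 further: 0% = DMSO-treated cells and 100% = gossypol-treated cells at 36 µM; higher means less SRC3-driven luciferase light from the GAL4 reporter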
SRC1 inh – inhibitors of human steroid receptor coactivator 1 (SRC1); HEK293 GAL4-SRC1 luciferase reporter, luminescence; inhibition, % at 3.6 µM; 360,000 tested, 0.12% active;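 active means inhibition above the campaign mean plus 3 SD, with each screening campaign given its own cutoff, cut at about 60% in these data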;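 further: 0% = DMSO treated cells and 100% = gossypol at 36 µM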
* marks the source's active call; other numbers are inactive results; i = inactive; . = no result given; ! = a repeat was not active.

SMILES	NR2F2 inh	NR5A2 inv ag	GalR3 antag	SRC2 inh	SRC3 inh	SRC1 inh
CC(C)c1ccc(/C=C/C(=O)Nc2ccc(CN3CCOCC3)cc2)cc1	14	-2	-4	8	16	5
C/C(CC(=O)NC1C2CC3CC(C2)CC1C3)=N\NC(=O)Cc1cccs1 (stereo not drawn)	-11	-10	-5	98*	-9	-24
O=C(C1=C[C@H](c2ccccc2)C[C@H](OCCCCO)O1)N1CCN(Cc2ccccc2)CC1	7	-2	9	6	0	-2
CC(=O)N(C)C1=C(N2CCOCC2)C(=O)c2ccccc2C1=O	.	100*	.	.	87*	85*
COc1ccccc1/C=C/C(=O)c1c2c(c(C)[nH]c1=O)CCCC2	4	12	-5	58*	65*	31
Cc1nc2ccccc2c(=O)n1NC(=O)/C=C/c1ccc(Br)cc1	-7	0	-5	10	-6	-3
Cc1ccc(-n2c(SCC(=O)c3ccccc3Br)nnc2-c2ccncc2)cc1	-2	.	.	12	.	.
Cc1ccc(S(=O)(=O)/C(=C/Cl)NC(=O)c2ccccc2)cc1	30	49	-5	61*	52	15
CCOc1ccc(CCNC(=O)c2ccc(Oc3ccccc3)cc2)cc1OCC	24	.	.	.	.	.
CCOC(=O)[C@@]12CCCC=C1N(CCc1ccc(Cl)cc1)C(=O)[C@H]2CC(=O)NCc1ccc(OC)c(OC)c1	-1	.	.	-18	.	.
O=C1c2cccc3cc([N+](=O)[O-])cc(c23)C(=O)N1CCN1CCCC1	-102	76*	-9	i	-52	59
CCCC(=O)NC(c1ccc(Cl)cc1)c1ccc2cccnc2c1O (stereo not drawn)	14	77*	-12	19	48	48
O=C(CCCN1C(=O)/C(=C/c2ccccc2Cl)SC1=S)NNC(=O)c1ccncc1	37	18	-5	58*	36	32
O=C1CCC(C(=O)OCC(=O)c2ccccc2)N1 (stereo not drawn)	-5	-2	-4	4	6	11
CCN(CC)c1ccc(/C=N/Nc2nc(C)cc(=O)[nH]2)c(O)c1	-2	33	-6	46	84*	81*
Cn1ccc2c(N3CCCCCCC3)cc3c(c21)C1CCC3O1 (stereo not drawn)	-16	18	-6	-1	8	8
CCOc1ccc(CNC(=O)c2ccc3nc(N4CCOCC4)sc3c2)cc1	-1	-11	4	-17	-13	-38
NC(=O)c1cccc(-c2cnc(N)c(C(=O)c3cccnc3)n2)c1	.	63	.	.	63*	75*
Cc1oc2c(c1C(=O)c1ccccc1)C(=O)C(=O)c1ccccc1-2	-31	16	-5	63*	-39	-16
Cc1ccccc1C(=O)N(Cc1ccccn1)CC1CCCO1 (stereo not drawn)	-3	.	.	11	.	.
C[n+]1c(-c2ccccc2)cc2c(=Cc3ccc([N+](=O)[O-])cc3)c3ccccc3n21	-7	-1	-1	-10	5	0
O=C(NC1CCN(Cc2ccccc2)CC1)c1cccc(S(=O)(=O)Nc2ccc(Br)cc2)c1	10	10	-8	15	1	14
C=C1C(=O)C2=CC1CCC(=O)C1(C)CCC(OC(C)=O)C(C)(C)C1CC2O (stereo not drawn)	34	46	-1	48	64*	51
CCCCCCCCCn1c2c(c(=N)c3c1CCC3)CCCC2	.	89*	.	.	81*	50
CCOc1ccc(-n2c(SCc3ccc(C#N)cc3)nnc2-c2cccnc2)cc1	8	4	63*	4	3	-4
SMILES	NR2F2 inh	NR5A2 inv ag	GalR3 antag	SRC2 inh	SRC3 inh	SRC1 inh
Cn1nnnc1N=N/C(=N/Nc1ccccc1)c1ccccc1	-24	27	-3	25	81*	76*
CCOC1=C2CN(S(=O)(=O)c3ccccc3)[C@@H](c3ccccc3)C[C@H]2[C@H]2C(=O)N(c3ccccc3)C(=O)[C@H]2C1	-12	.	2	-5	.	.
O=C(N/N=C/c1cc(Cl)ccc1O)c1ccc(Br)cc1	-14	8	0	8	66*	28
CCC1(O)CCCC2C3CCC4CC(=O)CCC4(C)C3C(=O)CC21C (stereo not drawn)	9	14	-3	21	-1	0
COc1ccc(N(C(=O)CCl)C(C(=O)NC2CCCCC2)c2cccnc2)cc1 (stereo not drawn)	10	11	3	63*	70*	47
COc1ccc(-n2ncc3c(N4CCC(C)CC4)ncnc32)cc1	-16	-64	5	-27	-86	-71
Cc1ccc(OCC(=O)c2cc(C)n(CC(F)(F)F)c2C)c([N+](=O)[O-])n1	8	3	-5	2	-4	-24
Cc1nc(N2CCOCC2)c2c(C)c(C(=O)Nc3ccc(F)cc3Cl)sc2n1	6	7	14*	23	-3	2
NC(=S)NN=Cc1nccc2c(N)cccc12	-17	29	-5	-22	62*	74*
COc1ccccc1C(=O)N(CCC1CCCN1C)c1nc2ccccc2s1 (stereo not drawn)	58*	52	-1	40	63*	54
CCN(CC)c1ccc(C(NC(=O)C(C)C)c2ccc3cccnc3c2O)cc1 (stereo not drawn)	-23	96*	-4	32	50	43
CN1C(=O)[C@H]2[C@@H](c3ccccc3)N[C@]3(CCCN(Cc4ccc(F)cc4)C3=O)[C@H]2C1=O	-15	12	-6	-5	9	-35
COc1ccc(Nc2ncnc3ccccc23)cc1	-15	-102	-2	-19	-45	-24
Nc1nccc(-c2ccc(-n3cnc4ccccc43)cc2)n1	42*	3	2	12	39	35
COc1ccc(CNC(=O)c2ccc(-n3ccnc3)c3ccoc23)cc1OC	-8	-2	4	-16	-22	-22
COc1ccccc1NC(=O)COC(=O)c1ccc([N+](=O)[O-])s1	-26	2	13*	21	12	-40
O=C(Nc1ccc(OCc2ccccc2)cc1)c1cccnc1	-20	-2	-2	-49	-16	-66
O=c1cnnc(N/N=C/c2ccccn2)[nH]1	-3	92*	-2	36	83*	66*
N#CCC[C@@H]1CC[C@]2(CCCN(Cc3ccc(Cl)cc3)C2)O1	-8	.	.	5	.	.
C=CC(=O)Nc1cccc(Nc2nc(N[C@H]3CC[C@H](N(C)C)CC3)nc3c2ncn3C(C)C)c1	.	98*	.	.	87*	88*

Screens from PubChem BioAssay.
